Assay outcomes (PubChem BioAssay)
LmPK inh = qHTS Assay for Inhibitors of Leishmania Mexicana Pyruvate Kinase (LmPK); Q27686; purified LmPK, Kinase-Glo ATP luminescence, 1 h; Potency, µM (doses to about 57.5 µM), most hits filed as inhibitors; 0.37% of 290,000 active; AID 1721, 2009
Target sequence (Q27686 whole entry, looked up): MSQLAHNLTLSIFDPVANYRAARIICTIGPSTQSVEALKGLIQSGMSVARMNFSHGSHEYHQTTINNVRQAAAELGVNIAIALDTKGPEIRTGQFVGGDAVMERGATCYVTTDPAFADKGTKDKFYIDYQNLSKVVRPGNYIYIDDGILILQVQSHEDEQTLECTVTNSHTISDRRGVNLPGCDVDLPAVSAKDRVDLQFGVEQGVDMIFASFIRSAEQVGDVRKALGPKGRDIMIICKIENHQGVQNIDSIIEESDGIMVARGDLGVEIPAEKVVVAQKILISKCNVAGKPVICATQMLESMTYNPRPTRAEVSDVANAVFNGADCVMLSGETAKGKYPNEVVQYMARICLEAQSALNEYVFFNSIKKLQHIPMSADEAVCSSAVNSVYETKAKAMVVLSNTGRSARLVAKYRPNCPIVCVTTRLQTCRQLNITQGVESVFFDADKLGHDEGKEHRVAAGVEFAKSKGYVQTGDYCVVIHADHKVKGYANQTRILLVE
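0.1 nM LmPK, 0.5 mM PEP, 0.1 mM ADP; 50 mM imidazole pH 7.2, 7 mM MgCl2, 50 mM KCl; 1 h RT. Kinase-Glo luminescence readout, normalized to no-enzyme (full inhibition) and uninhibited wells.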
HCMV antiviral = qHTS Assay for inhibitors of the human cytomegalovirus (HCMV). HFF cells, HCMV-luciferase reporter, 72 h; active compounds read low. activity change, negative = inhibition, % at 57.5 µM. 4.5% of 410,000 active. AID 1259415, 2018; in the data active = activity change below about -60%; inconclusive = no clear call, values can overlap the other calls; inactive = above about -39%
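Two-dose cell screen: HFF monolayers treated with compounds and infected with luciferase-expressing HCMV at 1 PFU/cell, 72 h at 37C, then lysed for luciferase measurement.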
Vaccinia mCherry = qHTS for Stage-Specific Inhibitors of Vaccinia Orthopoxvirus: mCherry Reporter Primary qHTS. Vaccinia virus mCherry reporter infection, fluorescence. Potency, µM (titrated, usually from 36.5 µM), hits mostly inhibitors. 0.63% of 310,000 active; calls by dose curve; tested in A549 cells; also: nearly all actives have a fitted effect of over 35% in size
Vaccinia Venus = qHTS for Stage-Specific Inhibitors of Vaccinia Orthopoxvirus: Venus Reporter Primary qHTS; Vaccinia virus Venus reporter expression, fluorescence; Potency, µM (series often up to 36.5 µM), most hits filed as inhibitors; 0.46% of 330,000 active; AID 720580, 2013; calls by dose curve; tested in A549 cells; also: nearly all actives have a fitted effect of over 30% in size
Tb PYK inh = qHTS of Trypanosoma Brucei Inhibitors | pyruvate kinase (Trypanosoma brucei), Q57TT1 | TbPYK enzyme, Kinase-Glo Plus ATP luminescence, 45 min | Potency, µM (highest dose often 76.8 µM), most hits filed as inhibitors | 0.12% of 410,000 active | AID 624173, 2012; also: nearly all actives have a fitted effect of over 50% in size
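Screened from lowest to highest concentration, compounds were pinned into TbPYK/substrate mixtures, and ADP (130 uM final) was added. Plates sat at room temperature for 45 min prior to Kinase-Glo Plus detection by luminescence.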
Hits are given with their value; - = inactive; ? = inconclusive; . = no result shown; [ ] = remark or other dose. Rows were chosen to be rich in hits. Some 5% of all compounds tested hit in one or more screens of this group. Unless noted, calls follow the shape of the dose curve; as a rule, active = well fitted curve in the direction sought with a large enough effect; inconclusive = small, poorly fitted or top-dose-only effect, or another doubt; inactive = no such curve, though single readings can be large; an effect the other way counts as inactive or inconclusive.

SMILES	LmPK inh	HCMV antiviral	Vaccinia mCherry	Vaccinia Venus	Tb PYK inh
CC(C)N1CCN(c2ccc(OC[C@H]3CO[C@](Cn4cncn4)(c4ccc(Cl)cc4Cl)O3)cc2)CC1	.	-99	-	-	-
COc1cccc(CNn2c(-c3cccc(C)c3)nc3ccccc3c2=O)c1	-	-73	-	-	-
COc1cccc(-n2c(=O)c3sc4ccccc4c3n(Cc3c(F)cccc3Cl)c2=O)c1	.	-	-	-	-
Cc1cc(C)n(C(=O)CNC(=O)c2ccccc2F)n1	-	-	.	.	-
O=C(Cc1ccc(-n2c(=O)c3sccc3n(CC(=O)Nc3ccccc3F)c2=O)cc1)NCc1ccco1	-	-60.1	.	.	-
CCOC(=O)c1sc(=NC(=O)c2c(F)cccc2F)n(C)c1C	-	-	.	.	-
Oc1ccc(-c2nc3ccccc3s2)cc1	15.8µM	-	.	.	-
O=C(/C=C/c1ccccc1)NC(NC(=S)Nc1cccc(Cl)c1)C(Cl)(Cl)Cl (stereo unspecified)	-	-75.1	.	.	-
Cc1ccc2c(c1)C(=O)C(=O)N2Cc1ccc(C(F)(F)F)cc1	.	?	-	?	-
COc1ccccc1-n1c2nc3ccccc3nc2c2c(=O)n(-c3cc(C)cc(C)c3)cnc21	-	-69.4	-	-	-
O=C(Cn1cc(C(F)(F)F)cc(Cl)c1=O)NCc1ccccc1	-	-	-	-	-
CCOc1ccccc1NC1c2ccccc2C(=O)N1Cc1ccco1 (stereo unspecified)	-	-	-	-	-
CC1(C(=O)Nc2ccc(Cl)c(C(F)(F)F)c2)Cc2c(-c3cccc(C(N)=O)c3)ccnc2O1 (stereo unspecified)	.	-	-	-	-
CCc1nc2c(OCCC3CCCCC3)cccn2c1N(C)C(=O)CC(C)C	.	-	-	-	-
COc1ccc(NS(=O)(=O)c2ccc3c(c2)CCCN3C(C)=O)cc1	-	?	-	-	-
O=C(CCC1CCCN(C(=O)C2(c3ccccc3)CC2)C1)N1CCN(c2ccccn2)CC1 (stereo unspecified)	-	?	-	-	-
Cc1ccc(NC(=O)Cn2c(O)c(N=NC(N)=O)c3ccccc32)cc1	-	-	-	-	-
CCCCOc1ccc(C(=O)NCC(=O)N2CCN(Cc3ccc4c(c3)OCO4)CC2)cc1	.	-68.4	-	-	-
COc1cc(/C=C/[N+](=O)[O-])ccc1O	-	-104	-	-	-
C=CC[C@H](CC(=O)NCCO)C(=O)N[C@@H](C)COC(=O)[C@@H](CC=C)CC(=O)OC(C)(C)C	.	-	-	-	-
COc1ccc(NC(=S)NC(NC(=O)c2cccc(Cl)c2)C(Cl)(Cl)Cl)c([N+](=O)[O-])c1 (stereo unspecified)	-	-88.0	?	?	-
Cc1ccc(/C=C(\C#N)c2nn(-c3ccccc3)c(N)c2C#N)cc1	-	-	10µM	?	-
COc1ccccc1C(=O)Nc1ncc2c(n1)CC(c1ccco1)CC2=O (stereo unspecified)	-	-84.3	-	-	-
COc1cc2c(NC3CCN(C)CC3)nc(N3CCCN(C)CC3)nc2cc1OCC1CCCCN1 (stereo unspecified)	.	.	5µM	16µM	.
CCc1ccc(S(=O)(=O)Nc2cccc(-c3ccc(OC)nn3)c2)s1	.	-	-	-	-
SMILES	LmPK inh	HCMV antiviral	Vaccinia mCherry	Vaccinia Venus	Tb PYK inh
COC(=O)c1ccccc1NC(=O)CCCn1nc(C)c2sc3ccccc3c2c1=O	.	-	-	-	-
Cc1ccc(OCCC(=O)OCC(=O)NCCc2ccc(Cl)cc2)cc1	.	-	-	-	-
O=C(Nc1ccc(S(=O)(=O)N2CCCC2)cc1)c1ccc2c(=O)n3c(nc2c1)CCCCC3	-	-90.2	-	-	-
COC(=O)C(NC(=O)c1ccccc1)c1ccccc1 (stereo unspecified)	-	-	.	.	-
COc1cc(OC)c(N(C)S(=O)(=O)c2cccc(C(=O)OCC(=O)N(C)Cc3ccccc3)c2)cc1Cl	.	-63	.	.	-
CNC(=S)N/N=C/c1cn(Cc2ccc(F)cc2)c2ccccc12	-	-	3.2µM	?	-
Clc1ccc(SCc2csc(N3CCOCC3)n2)cc1	-	-	-	-	-
CCOC(=O)c1cnc(SCC(=O)Nc2ccc(N3CCOCC3)c(Cl)c2)nc1N	-	-	.	.	-
O=C(NCC(=O)N1CCC(Cc2ccccc2)CC1)c1ccccc1F	.	-	-	-	-
CCc1nc2ccc(C(=O)NCCOc3ccc(OC)cc3)cn2c1N(CC)Cc1cccc(Br)c1	.	-	-	?	-
COc1ccc(OC)c(CCNC(=O)c2cnn(-c3ccccc3)c2-n2cccc2)c1	.	-90	-	-	-
COc1ccc(Nc2nc(N)nc(CN3CCC(C)CC3)n2)cc1	-	-91	-	-	-
CCn1c2ccccc2c2cc(NC(C)=O)ccc21	-	-	.	?	-
COC(=O)[C@]1(C#N)[C@H](Cc2ccccc2)C(=O)N(Cc2ccc(Cl)cc2)[C@@H]1c1ccc(OC)cc1	.	-	.	.	.
COc1ccc(Cl)cc1NC(=O)CN(C)C(=O)c1sc2ccccc2c1Cl	.	-	.	.	-
O=C1/C(=C/c2cccnc2)CCc2c1[nH]c1ccccc21	-	-76.3	?	-	-
CC1=CC(C)(C)n2c(O)c(N=NC(N)=S)c3c(C)ccc1c32	-	-	1.26µM	?	-
Cc1c([N+](=O)[O-])cc(N2C(=O)C=CC2=O)cc1[N+](=O)[O-]	.	.	-	-	25µM
COCCn1c(-c2ccc(Br)cc2)csc1=Nc1cccnc1	-	-	?	?	-
CCCCN(C)C(=O)c1cc2cc3ccc(OC)cc3nc2s1	14µM	-	.	.	?
COc1ccc(C(=O)OCC(=O)N(C)C2CCS(=O)(=O)C2)cc1S(=O)(=O)N(C)Cc1ccccc1 (stereo unspecified)	.	-	-	-	-
COc1ccc(-n2c(-c3ccc(Cl)cc3)c[n+]3c2CCCCC3)cc1	-	-80.0	.	.	-
NC(=O)CCCn1c(C(=O)c2ccc(Cl)cc2)c2ccc([N+](=O)[O-])cc2[n+]1[O-]	.	?	?	?	-
CCCCC[C@H](C)N1C[C@@H](COCc2ccccc2)Oc2cc(N3CC[C@H](N(C)C)C3)ccc2S1(=O)=O	.	?	-	-	-
Cc1ccc(OCCOCCn2cnc3ccccc3c2=O)cc1C	-	.	.	.	.
SMILES	LmPK inh	HCMV antiviral	Vaccinia mCherry	Vaccinia Venus	Tb PYK inh
Cc1cc(C(=O)c2ccc(C(C)(C)C)cc2)c(NC(=O)CCl)s1	-	-65.0	-	-	-
O=c1cc(CSc2ccccc2)nc(-c2ccccc2)[nH]1	-	-105	-	-	-
O=C(Nc1ccc(S(=O)(=O)NC2=NCCCCC2)cc1)c1cccs1	.	-102	.	.	-
CCN(CC)S(=O)(=O)c1ccc2c(c1)N(CC(=O)NCCc1ccc(S(N)(=O)=O)cc1)C(=O)CO2	-	-	-	-	-
O=C(Nc1cc(Cl)cc(Cl)c1)c1cccc(OC(F)F)c1	-	-75	?	?	-
COc1ccc([C@H]2CC(=O)C=C(c3ccnc4ccc(Cl)cc34)C2)cc1	.	-78	-	?	-
CC(C)C[C@@H](CN=[N+]=[N-])N1CCN(C)CCC1=O	-	-62	-	-	-
